Reference: PubChem BioAssay (EPA / NIEHS)
Records with an inconclusive call do not appear. Calls of active or inactive are those of the source. Rule for the calls, unless noted: active = hit-call score of the fitted dose curve at least 0.9, where 1 is the maximum; inconclusive = response in the unintended direction; inactive = score below 0.9.

Legend:
[1] = molecular target: T1, Thyroid hormone receptor alpha (Rattus norvegicus) + Thyroid hormone receptor beta (Rattus norvegicus) (UniProt P18113+P63059); experiment: TOX21_TR_LUC_GH3_Antagonist_Followup: Tox21 GH3 Thyroid Hormone Receptor Antagonism Luciferase Follow-Up Assay (AID 2283942)
Procedure, shortened: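 Antagonist mode: GH3 cells seeded 1,500/well, compounds at 15 concentrations (92 uM to 5nM final) plus T3 at 1.0 nM final, 24 h at 37C. Luciferase read with ONE-Glo after 30 min at room temperature.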

[2] = TOX21_TRB_BLA_Antagonist_Followup_viability: Viability Assessment in the Tox21 Thyroid Hormone Receptor beta Antagonism Beta-lactamase (BLA) Follow-Up Assay (AID 2283961)
Procedure, shortened: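 In the same wells as the reporter read, cell health was gauged by CellTiter-Glo ATP luminescence, with signal loss indicating reduced viability. Cells had been exposed to test compounds for 18 h.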

[3] = molecular target: Retinoic acid receptor RXR-alpha (Homo sapiens) (UniProt P19793); experiment: TOX21_TR_RXR_BLA_Antagonist_Followup_ratio: Tox21 Thyroid Hormone Receptor beta Retinoid X Receptor alpha (RXRa) Antagonism Beta-lactamase (BLA) Follow-Up Assay, Ratio (AID 2283972)
Procedure, shortened: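 Compounds were tested in triplicate at 11 concentrations on RXRa-bla HEK293T cells for 16 h. Substrate cleavage ratio, normalized to DMSO, gave the endpoint.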

PGR (gene 5241) [4] = molecular target: PGR (gene 5241) (UniProt P06401); experiment: TOX21_PR_BLA_Followup_Antagonist_ratio: Tox21 HEK293 Progesterone Receptor (PR) Antagonism Beta-lactamase Follow-Up Assay, Ratio (AID 2283934)
Procedure, shortened: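 PR-UAS-bla HEK293T cells, 3,000/well in 2% charcoal-stripped FBS, given compound plus 1nM R5020 agonist for 16 hr at 37C. Beta-lactamase FRET substrate 2 hours, ratio cleaved/uncleaved fluorescence; viability by CellTiter-Glo in same wells.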

[5] = TOX21_PR_BLA_Followup_Agonist_viability: Viability Assessment in the Tox21 HEK293 Progesterone Receptor (PR) Agonism Beta-lactamase Follow-Up Assay (AID 2283935);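 note: signal loss means lower viability so actives are cytotoxic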
Procedure, shortened: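 PR-UAS-bla HEK293T cells in 2% charcoal-stripped FBS medium, plated 6 hr before compound addition, exposed 16 hr at 37C. Viability read by CellTiter-Glo ATP luminescence after 30 min at room temperature, in the same wells as the beta-lactamase readout.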

[6] = TOX21_PR_BLA_Followup_Antagonist_viability: Viability Assessment in the Tox21 HEK293 Progesterone Receptor (PR) Antagonism Beta-lactamase Follow-Up Assay (AID 2283936);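 note: hits lower the luminescence signal meaning cytotoxicity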
Procedure, shortened: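 PR-UAS-bla HEK293T cells (3,000/well, 2% charcoal-stripped FBS) given compound plus R5020 agonist, 16 h at 37C. CellTiter-Glo added after bla read, 30 min at room temperature; luminescence loss indicates cytotoxicity.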

[7] = TOX21_PR_LUC_Followup_Antagonist_viability: Viability Assessment in the Tox21 HEK293 Progesterone Receptor (PR) Antagonism Luciferase Follow-Up Assay (AID 2283940)
Procedure, shortened: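 HEK293-PR-A-luc cells kept in charcoal-stripped FBS medium were plated 5 h before compound addition, then exposed 16 h at 37C; viability read as cellular ATP by luciferase luminescence, loss of signal indicating cytotoxicity.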

PGR (gene 5241) [8] = molecular target: PGR (gene 5241) (UniProt P06401); experiment: TOX21_PR_LUC_Followup_Antagonist: Tox21 HEK293 Progesterone Receptor (PR) Antagonism Luciferase Follow-Up Assay (AID 2283938);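 note: curve fitted upward as signal gain over DMSO baseline despite antagonist label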
Procedure, shortened: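 Luciferase reporter in HEK293-PR-A-luc cells: 16 h compound treatment at 37C, ONE-Glo luminescence detection, DMSO as negative control and baseline.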

[9] = TOX21_PR_LUC_Followup_Agonist_viability: Viability Assessment in the Tox21 HEK293 Progesterone Receptor (PR) Agonism Luciferase Follow-Up Assay (AID 2283941);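 note: loss of signal means cytotoxicity so actives lower viability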
Procedure, shortened: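 HEK293-PR-A-luc cells, kept in 10% charcoal-stripped FBS medium, were treated with compounds for 16 h at 37C. Viability read as cellular ATP by luciferase-coupled luminescence; loss of signal indicates cytotoxicity.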

THRA (gene 7067) = THRA (gene 7067) (UniProt P10827); experiment: TOX21_TRA_COA_Agonist_Followup_ratio: Tox21 Thyroid Hormone Receptor alpha Agonism through Coactivator Recruitment Follow-Up Assay, Ratio (AID 2283948; active = hit-call score of the fitted dose curve at least 0.9, where 1 is the maximum; inactive = score below 0.9)
Procedure, shortened: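 Agonist-mode biochemical TR-FRET with TRα LBD and SRC-2 coactivator peptide; activity expressed as percent of T3 response over DMSO baseline.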

THRB (gene 7068) [10] = molecular target: THRB (gene 7068) (UniProt P10828); experiment: TOX21_TRB_BLA_Agonist_Followup_ratio: Tox21 Thyroid Hormone Receptor beta Agonism Beta-lactamase (BLA) Follow-Up Assay, Ratio (AID 2283954)
Procedure, shortened: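 Human TRβ LBD–GAL4 DBD fusion in GeneBLAzer UAS-bla HEK293T cells; 11 concentrations in triplicate, 18 h at 37°C/5% CO2, T3 as agonist control. CCF4-AM substrate 2 h at room temperature; 460:530 nm ratio fitted for gain of signal versus DMSO.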

THRB (gene 7068) [11] = molecular target: THRB (gene 7068) (UniProt P10828); experiment: TOX21_TRB_COA_Agonist_Followup_ratio: Tox21 Thyroid Hormone Receptor beta Agonism through Coactivator Recruitment Follow-Up Assay, Ratio (AID 2283963; active = hit-call score of the fitted dose curve at least 0.9, where 1 is the maximum; inactive = score below 0.9)
Procedure, shortened: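 GST-TRb LBD 5.0 nM + 0.10% BSA + cpd; add fluorescein-SRC-2 200 nM / Tb anti-GST Ab 2 nM; TR-FRET ex 340, em 520:495; norm DMSO 0%, T3 100%.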

[12] = molecular target: Retinoic acid receptor RXR-alpha (Homo sapiens) (UniProt P19793); experiment: TOX21_TR_RXR_BLA_Agonist_Followup_ratio: Tox21 Thyroid Hormone Receptor beta Retinoid X Receptor alpha (RXRa) Agonism Beta-lactamase (BLA) Follow-Up Assay, Ratio (AID 2283968)
Procedure, shortened: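 RXRa-UAS-bla HEK293T cells, 5 h attachment at 37C/5% CO2, then 11 concentrations in triplicate for 16 h; 9-cis retinoic acid positive control. FRET-B/GCCF4-AM substrate 2 h at room temperature; 460:530 nm ratio, fitted for gain versus DMSO.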

[13] = CCTE_Harrill_HTTr_Viability_DMEM_6hr: (Pilot) CCTE's 6-hour Cell Viability Assessment for the High-Throughput Transcriptomics (HTTr) Platform, in MCF-7 cells cultured in DMEM + 10% fetal bovine serum, Harrill Lab (AID 2283973; active = hit-call score of the fitted dose curve at least 0.9, where 1 is the maximum; inactive = score below 0.9)
Procedure, shortened: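 MCF-7 cells in DMEM + 10% FBS, eight-point dilution series, 6 h exposure. Membrane integrity by propidium iodide exclusion with high-content imaging; bidirectional fit versus DMSO.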

[14] = CCTE_Harrill_HTTr_Viability_DMEM_12hr: (Pilot) CCTE's 12-hour Cell Viability Assessment for the High-Throughput Transcriptomics (HTTr) Platform, in MCF-7 cells cultured in DMEM + 10% fetal bovine serum, Harrill Lab (AID 2283974; active = hit-call score of the fitted dose curve at least 0.9, where 1 is the maximum; inactive = score below 0.9)
Procedure, shortened: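 MCF-7 cells in DMEM + 10% FBS exposed 12 h to an eight-point dilution series; membrane integrity scored by propidium iodide exclusion with high-content imaging, bidirectional fitting versus DMSO.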

[15] = CCTE_Harrill_HTTr_Viability_DMEM_24hr: (Pilot) CCTE's 24-hour Cell Viability Assessment for the High-Throughput Transcriptomics (HTTr) Platform, in MCF-7 cells cultured in DMEM + 10% fetal bovine serum, Harrill Lab (AID 2283975; active = hit-call score of the fitted dose curve at least 0.9, where 1 is the maximum; inactive = score below 0.9)
Procedure, shortened: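 MCF-7 cells in DMEM with 10% FBS exposed for 24 hours to an eight-point dilution series. Membrane integrity by propidium iodide exclusion with high content imaging; bidirectional fit against DMSO.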

PGR (gene 5241) [16] = molecular target: PGR (gene 5241) (UniProt P06401); experiment: TOX21_PR_BLA_Followup_Agonist_ratio: Tox21 HEK293 Progesterone Receptor (PR) Agonism Beta-lactamase Follow-Up Assay, Ratio (AID 2283933)
Procedure, shortened: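 PR-UAS-bla HEK293T cells in medium with 2% charcoal-stripped FBS were dosed after 6 h plating and incubated 16 h at 37C. LiveBLAzer FRET substrate was added for 2 h at room temperature. Cleaved/uncleaved substrate ratio fitted against DMSO; CellTiter-Glo viability run in the same wells.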

PGR (gene 5241) [17] = molecular target: PGR (gene 5241) (UniProt P06401); experiment: TOX21_PR_LUC_Followup_Agonist: Tox21 HEK293 Progesterone Receptor (PR) Agonism Luciferase Follow-Up Assay (AID 2283937; active = hit-call score of the fitted dose curve at least 0.9, where 1 is the maximum; inactive = score below 0.9)
Procedure, shortened: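 HEK293-PR-A-luc cells, conditioned 5 days in 10% charcoal-stripped FBS medium, seeded 3,000/well for 5 h, then compound-treated 16 h at 37C. ONE-Glo luminescence read after 30 min at room temperature; gain of signal versus DMSO.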

[18] = molecular target: T1, Thyroid hormone receptor alpha (Rattus norvegicus) + Thyroid hormone receptor beta (Rattus norvegicus); experiment: TOX21_TR_LUC_GH3_Agonist_Followup: Tox21 GH3 Thyroid Hormone Receptor Agonism Luciferase Follow-Up Assay (AID 2283939)
Procedure, shortened: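 Rat GH3 cells (1,500/well) in serum-free assay medium, treated with 15-point series, 92 uM to 5 nM final, for 24 h at 37C. Luciferase via ONE-Glo luminescence; gain of signal fitted against DMSO, T3 positive control.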

[19] = TOX21_TR_RXR_BLA_Agonist_Followup_viability: Viability Assessment in the Tox21 Thyroid Hormone Receptor beta Retinoid X Receptor alpha (RXRa) Agonism Beta-lactamase (BLA) Follow-Up Assay (AID 2283970)
Procedure, shortened: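 RXRa-UAS-bla HEK293T cells, 2,500/well in phenol red-free DMEM with 2% charcoal-stripped FBS, dosed for 16 h at 37C. Viability measured by CellTiter-Glo ATP luminescence; fitted bidirectionally against DMSO baseline, loss of signal indicating cytotoxicity.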

Measured: AC50

Chain of THRB (gene 7068) (P10828 whole entry, looked up, the tested form may be a part): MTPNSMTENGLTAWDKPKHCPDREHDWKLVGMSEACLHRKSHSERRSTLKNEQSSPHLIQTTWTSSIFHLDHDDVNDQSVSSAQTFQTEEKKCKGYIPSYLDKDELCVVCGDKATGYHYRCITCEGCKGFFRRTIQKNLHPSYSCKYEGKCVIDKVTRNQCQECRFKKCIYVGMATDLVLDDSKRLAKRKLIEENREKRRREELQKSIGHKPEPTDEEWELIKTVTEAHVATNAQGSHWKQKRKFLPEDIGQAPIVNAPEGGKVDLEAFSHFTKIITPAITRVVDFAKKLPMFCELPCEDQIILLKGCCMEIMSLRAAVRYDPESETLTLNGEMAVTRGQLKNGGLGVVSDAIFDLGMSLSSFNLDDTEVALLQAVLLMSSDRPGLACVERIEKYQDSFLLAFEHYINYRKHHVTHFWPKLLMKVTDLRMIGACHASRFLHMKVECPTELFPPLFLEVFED
Chain of PGR (gene 5241) (P06401 whole entry, looked up): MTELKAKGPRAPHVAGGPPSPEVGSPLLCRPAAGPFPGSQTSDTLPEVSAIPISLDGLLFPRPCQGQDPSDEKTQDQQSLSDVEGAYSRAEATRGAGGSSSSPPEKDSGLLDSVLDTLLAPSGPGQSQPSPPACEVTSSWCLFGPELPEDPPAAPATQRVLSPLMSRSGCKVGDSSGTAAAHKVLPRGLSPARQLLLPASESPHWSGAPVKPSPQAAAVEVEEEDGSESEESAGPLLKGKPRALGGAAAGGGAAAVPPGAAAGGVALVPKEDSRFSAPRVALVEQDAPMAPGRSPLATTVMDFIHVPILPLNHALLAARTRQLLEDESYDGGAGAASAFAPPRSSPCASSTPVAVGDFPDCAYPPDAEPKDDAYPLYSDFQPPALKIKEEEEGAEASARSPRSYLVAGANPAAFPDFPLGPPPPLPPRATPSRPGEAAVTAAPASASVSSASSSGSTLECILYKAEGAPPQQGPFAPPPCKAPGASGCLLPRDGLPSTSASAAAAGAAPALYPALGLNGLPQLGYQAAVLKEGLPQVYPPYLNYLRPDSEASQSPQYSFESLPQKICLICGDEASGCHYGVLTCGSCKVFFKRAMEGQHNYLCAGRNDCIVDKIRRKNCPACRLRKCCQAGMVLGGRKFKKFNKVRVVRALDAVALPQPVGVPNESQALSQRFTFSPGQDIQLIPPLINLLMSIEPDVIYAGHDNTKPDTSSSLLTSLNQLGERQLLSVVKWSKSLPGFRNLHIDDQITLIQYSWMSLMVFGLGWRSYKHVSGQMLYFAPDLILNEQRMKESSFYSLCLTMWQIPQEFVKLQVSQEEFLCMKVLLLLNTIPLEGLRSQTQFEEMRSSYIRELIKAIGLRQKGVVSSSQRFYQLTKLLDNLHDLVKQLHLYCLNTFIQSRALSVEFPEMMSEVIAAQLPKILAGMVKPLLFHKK
Chain of Retinoic acid receptor RXR-alpha (Homo sapiens) (P19793 whole entry, looked up): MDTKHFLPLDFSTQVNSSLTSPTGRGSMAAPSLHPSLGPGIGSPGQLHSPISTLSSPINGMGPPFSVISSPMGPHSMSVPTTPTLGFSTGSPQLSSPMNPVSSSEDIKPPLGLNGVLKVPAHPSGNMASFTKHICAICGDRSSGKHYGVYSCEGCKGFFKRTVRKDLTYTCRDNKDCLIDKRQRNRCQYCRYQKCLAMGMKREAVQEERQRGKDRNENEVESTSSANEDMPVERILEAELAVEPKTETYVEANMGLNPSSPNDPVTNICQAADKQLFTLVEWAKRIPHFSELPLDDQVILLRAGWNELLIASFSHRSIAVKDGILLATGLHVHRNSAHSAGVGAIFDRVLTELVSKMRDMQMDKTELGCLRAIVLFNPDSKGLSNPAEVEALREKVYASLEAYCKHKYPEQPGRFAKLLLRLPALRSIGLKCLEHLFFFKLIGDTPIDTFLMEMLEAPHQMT
Chain of THRA (gene 7067) (P10827 whole entry, looked up, the tested form may be a part): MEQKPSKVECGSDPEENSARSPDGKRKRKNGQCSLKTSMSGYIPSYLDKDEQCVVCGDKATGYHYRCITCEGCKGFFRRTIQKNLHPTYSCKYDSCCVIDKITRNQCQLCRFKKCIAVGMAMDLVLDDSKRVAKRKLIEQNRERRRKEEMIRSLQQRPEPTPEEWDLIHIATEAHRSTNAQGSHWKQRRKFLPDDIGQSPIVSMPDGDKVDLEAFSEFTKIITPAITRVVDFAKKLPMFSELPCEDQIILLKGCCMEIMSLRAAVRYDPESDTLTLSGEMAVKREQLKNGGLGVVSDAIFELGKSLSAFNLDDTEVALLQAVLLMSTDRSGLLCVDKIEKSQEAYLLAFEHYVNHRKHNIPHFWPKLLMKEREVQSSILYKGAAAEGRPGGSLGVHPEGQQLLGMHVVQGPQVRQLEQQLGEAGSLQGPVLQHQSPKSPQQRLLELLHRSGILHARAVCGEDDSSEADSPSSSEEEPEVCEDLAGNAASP
T1 sequence (P63059 whole entry, looked up): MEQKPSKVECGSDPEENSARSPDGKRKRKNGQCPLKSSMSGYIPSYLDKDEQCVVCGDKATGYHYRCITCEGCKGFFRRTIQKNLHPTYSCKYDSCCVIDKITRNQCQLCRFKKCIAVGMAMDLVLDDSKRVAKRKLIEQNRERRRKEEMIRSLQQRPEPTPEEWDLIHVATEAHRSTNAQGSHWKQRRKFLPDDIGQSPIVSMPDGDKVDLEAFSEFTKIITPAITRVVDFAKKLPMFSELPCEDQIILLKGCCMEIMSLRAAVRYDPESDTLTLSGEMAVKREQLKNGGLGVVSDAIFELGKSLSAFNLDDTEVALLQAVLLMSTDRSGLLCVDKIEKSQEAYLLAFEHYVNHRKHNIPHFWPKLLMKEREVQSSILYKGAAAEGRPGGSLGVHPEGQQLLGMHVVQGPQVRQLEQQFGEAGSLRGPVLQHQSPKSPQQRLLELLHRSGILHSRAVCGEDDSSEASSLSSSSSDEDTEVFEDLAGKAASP
T1 sequence (P18113 whole entry, looked up): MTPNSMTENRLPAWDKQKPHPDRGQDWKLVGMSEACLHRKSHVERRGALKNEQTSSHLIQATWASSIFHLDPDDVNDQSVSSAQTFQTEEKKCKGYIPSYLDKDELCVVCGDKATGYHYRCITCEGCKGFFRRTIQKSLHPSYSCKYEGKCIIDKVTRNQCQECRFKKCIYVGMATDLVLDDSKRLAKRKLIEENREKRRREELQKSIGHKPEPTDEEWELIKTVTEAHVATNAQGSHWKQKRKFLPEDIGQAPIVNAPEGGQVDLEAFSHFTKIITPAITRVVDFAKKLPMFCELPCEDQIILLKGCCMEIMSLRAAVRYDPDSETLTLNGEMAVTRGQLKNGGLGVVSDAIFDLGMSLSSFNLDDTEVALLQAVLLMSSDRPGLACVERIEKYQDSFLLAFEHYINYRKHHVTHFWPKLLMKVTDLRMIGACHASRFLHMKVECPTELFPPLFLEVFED

Nc1nc(N)c2nc(CNc3ccc(C(=O)N[C@@H](CCC(=O)O)C(=O)O)cc3)cnc2n1
inactive: [1] | [2] | [3]

Oc1ccc2ccccc2c1N=Nc1ccccc1
inactive: PGR (gene 5241) [4] | [5] | [6] | [7]

C[C@]12C=CC(=O)C=C1CC[C@@H]1[C@@H]2C(=O)C[C@@]2(C)[C@H]1CC[C@]2(O)C(=O)CO
inactive: PGR (gene 5241) [4] | [5] | PGR (gene 5241) [8] | [7] | [9]

Cc1cc(NC(=O)C(=O)O)cc(C)c1Oc1ccc(O)c2c1CCC2
active: THRA (gene 7067) 0.00353 µM | THRB (gene 7068) [10] 0.0848 µM | THRB (gene 7068) [11] 0.00227 µM | [12] 21.6 µM

Oc1ccc2c(c1)OC[C@@H](N1CCC(O)(c3ccc(F)cc3)CC1)[C@H]2O
inactive: PGR (gene 5241) [4] | [5] | [6] | PGR (gene 5241) [8] | [7] | [9]

O=c1c(O)c(-c2ccc(O)c(O)c2)oc2cc(O)cc(O)c12
inactive: PGR (gene 5241) [4] | PGR (gene 5241) [8]

CCOC(=O)C(C)(C)Oc1ccc(Cl)cc1
inactive: [13] | [14] | [15]

CCOc1ccc2c(c1)C(C)=CC(C)(C)N2
inactive: PGR (gene 5241) [16] | PGR (gene 5241) [4] | [5] | [6] | PGR (gene 5241) [17] | PGR (gene 5241) [8] | [9]

CCCCCCCCCCC
inactive: [18] | THRA (gene 7067) | THRB (gene 7068) [10] | THRB (gene 7068) [11] | [12] | [19]

CCc1c(C(=O)NN2CCCCC2)nn(-c2ccc(Cl)cc2Cl)c1-c1ccc(Br)cc1
inactive: PGR (gene 5241) [16] | [5] | [6] | PGR (gene 5241) [17] | PGR (gene 5241) [8] | [7]
active: PGR (gene 5241) [4] 25.5 µM
